# Where two headings read alike, the source gives them in different places.
# Columns and labels:
# MAP2K6 = conditions: read-out: apparent Kd, n = 1
# MAP4K2 = conditions: read-out: apparent Kd, n = 1
substance,measurement,setting,value
Lestaurtinib,potency estimated from few doses,"MAP2K6; compound concentrations:100 nM and 1000 nM (sheet 'Lestaurtinib' of Supplementary Table 1),run:Lestaurtinib_02496_R2,Plate:MR013",132 nM
same,potency estimated from few doses,"MAP2K6; compound concentrations:100 nM and 1000 nM (sheet 'Lestaurtinib' of Supplementary Table 1),run:Lestaurtinib_02566_R1,Plate:MR014",207 nM
same,potency estimated from few doses,"MAP2K6; compound concentrations:100 nM and 1000 nM (sheet 'Lestaurtinib' of Supplementary Table 1),run:Lestaurtinib_02566_R2,Plate:MR014",121 nM
same,potency estimated from few doses,"MAP2K6; compound concentrations:100 nM and 1000 nM (sheet 'Lestaurtinib' of Supplementary Table 1),run:Lestaurtinib_02572_R2,Plate:MR015",149 nM
same,potency estimated from few doses,"MAP2K6; compound concentrations:100 nM and 1000 nM (sheet 'Lestaurtinib' of Supplementary Table 1),run:Lestaurtinib_02572_R3,Plate:MR015",193 nM
same,potency estimated from few doses,"MAP2K6; compound concentrations:100 nM and 1000 nM (sheet 'Lestaurtinib' of Supplementary Table 1),run:Lestaurtinib_02577_R2,Plate:MR016",158 nM
same,potency estimated from few doses,"MAP2K6; compound concentrations:100 nM and 1000 nM (sheet 'Lestaurtinib' of Supplementary Table 1),run:Lestaurtinib_02584_R3,Plate:MR017",243 nM
same,potency estimated from few doses,"MAP2K6; compound concentrations:100 nM and 1000 nM (sheet 'Lestaurtinib' of Supplementary Table 1),run:Lestaurtinib_02601_R1,Plate:MR018",172 nM
same,potency estimated from few doses,"MAP2K6; compound concentrations:100 nM and 1000 nM (sheet 'Lestaurtinib' of Supplementary Table 1),run:Lestaurtinib_02601_R3,Plate:MR018",321 nM
same,potency estimated from few doses,"MAP2K6; compound concentrations:100 nM and 1000 nM (sheet 'Lestaurtinib' of Supplementary Table 1),run:Lestaurtinib_02606_R2,Plate:MR019",140 nM
same,potency estimated from few doses,"MAP2K6; compound concentrations:100 nM and 1000 nM (sheet 'Lestaurtinib' of Supplementary Table 1),run:Lestaurtinib_02606_R3,Plate:MR019",180 nM
same,potency estimated from few doses,"MAP2K6; compound concentrations:100 nM and 1000 nM (sheet 'Lestaurtinib' of Supplementary Table 1),run:Lestaurtinib_02624_R2,Plate:MR020",154 nM
same,potency estimated from few doses,"MAP2K6; compound concentrations:100 nM and 1000 nM (sheet 'Lestaurtinib' of Supplementary Table 1),run:Lestaurtinib_02624_R3,Plate:MR020",149 nM
same,potency estimated from few doses,"MAP2K6; compound concentrations:100 nM and 1000 nM (sheet 'Lestaurtinib' of Supplementary Table 1),run:Lestaurtinib_02724_R1,Plate:MR021",141 nM
same,potency estimated from few doses,"MAP2K6; compound concentrations:100 nM and 1000 nM (sheet 'Lestaurtinib' of Supplementary Table 1),run:Lestaurtinib_02724_R2,Plate:MR021",113 nM
same,potency estimated from few doses,"MAP2K6; compound concentrations:100 nM and 1000 nM (sheet 'Lestaurtinib' of Supplementary Table 1),run:Lestaurtinib_02724_R3,Plate:MR021",151 nM
same,potency estimated from few doses,"MAP2K6; compound concentrations:100 nM and 1000 nM (sheet 'Lestaurtinib' of Supplementary Table 1),run:Lestaurtinib_02741_R1,Plate:MR023",92.6 nM
same,potency estimated from few doses,"MAP2K6; compound concentrations:100 nM and 1000 nM (sheet 'Lestaurtinib' of Supplementary Table 1),run:Lestaurtinib_02741_R2,Plate:MR023",113 nM
same,potency estimated from few doses,"MAP2K6; compound concentrations:100 nM and 1000 nM (sheet 'Lestaurtinib' of Supplementary Table 1),run:Lestaurtinib_02741_R3,Plate:MR023",130 nM
same,potency estimated from few doses,"MAP2K6; compound concentrations:100 nM and 1000 nM (sheet 'Lestaurtinib' of Supplementary Table 1),run:Lestaurtinib_02748_R2,Plate:MR024",231 nM
same,potency estimated from few doses,"MAP2K6; compound concentrations:100 nM and 1000 nM (sheet 'Lestaurtinib' of Supplementary Table 1),run:Lestaurtinib_02748_R3,Plate:MR024",190 nM
same,potency estimated from few doses,"MAP2K6; compound concentrations:100 nM and 1000 nM (sheet 'Lestaurtinib' of Supplementary Table 1),run:Lestaurtinib_02752_R3,Plate:MR025",175 nM
same,potency estimated from few doses,"MAP2K6; compound concentrations:100 nM and 1000 nM (sheet 'Lestaurtinib' of Supplementary Table 1),run:Lestaurtinib_02765_R1,Plate:MR026",218 nM
same,potency estimated from few doses,"MAP2K6; compound concentrations:100 nM and 1000 nM (sheet 'Lestaurtinib' of Supplementary Table 1),run:Lestaurtinib_02765_R2,Plate:MR026",200 nM
same,potency estimated from few doses,"MAP2K6; compound concentrations:100 nM and 1000 nM (sheet 'Lestaurtinib' of Supplementary Table 1),run:Lestaurtinib_02765_R3,Plate:MR026",115 nM
same,potency estimated from few doses,"MAP2K6; compound concentrations:100 nM and 1000 nM (sheet 'Lestaurtinib' of Supplementary Table 1),run:Lestaurtinib_02768_R1,Plate:MR028",183 nM
same,potency estimated from few doses,"MAP2K6; compound concentrations:100 nM and 1000 nM (sheet 'Lestaurtinib' of Supplementary Table 1),run:Lestaurtinib_02795_R1,Plate:MR022",143 nM
same,potency estimated from few doses,"MAP2K6; compound concentrations:100 nM and 1000 nM (sheet 'Lestaurtinib' of Supplementary Table 1),run:Lestaurtinib_02802_R2,Plate:MR029",180 nM
same,potency estimated from few doses,"MAP2K6; compound concentrations:100 nM and 1000 nM (sheet 'Lestaurtinib' of Supplementary Table 1),run:Lestaurtinib_02802_R3,Plate:MR029",440 nM
same,potency estimated from few doses,"MAP2K6; compound concentrations:100 nM and 1000 nM (sheet 'Lestaurtinib' of Supplementary Table 1),run:Lestaurtinib_03172_R1,Plate:MR031",154 nM
same,potency estimated from few doses,"MAP2K6; compound concentrations:100 nM and 1000 nM (sheet 'Lestaurtinib' of Supplementary Table 1),run:Lestaurtinib_03252_R2,Plate:MR032",296 nM
same,potency estimated from few doses,"MAP2K6; compound concentrations:100 nM and 1000 nM (sheet 'Lestaurtinib' of Supplementary Table 1),run:Lestaurtinib_03260_R1,Plate:MR033",161 nM
same,potency estimated from few doses,"MAP2K6; compound concentrations:100 nM and 1000 nM (sheet 'Lestaurtinib' of Supplementary Table 1),run:Lestaurtinib_03260_R3,Plate:MR033",140 nM
same,potency estimated from few doses,"MAP4K2; compound concentrations:100 nM and 1000 nM (sheet 'Lestaurtinib' of Supplementary Table 1),run:Lestaurtinib_02339_R1,Plate:MR001",329 nM
same,potency estimated from few doses,"MAP4K2; compound concentrations:100 nM and 1000 nM (sheet 'Lestaurtinib' of Supplementary Table 1),run:Lestaurtinib_02339_R2,Plate:MR001",231 nM
same,potency estimated from few doses,"MAP4K2; compound concentrations:100 nM and 1000 nM (sheet 'Lestaurtinib' of Supplementary Table 1),run:Lestaurtinib_02364_R1,Plate:MR002",180 nM
same,potency estimated from few doses,"MAP4K2; compound concentrations:100 nM and 1000 nM (sheet 'Lestaurtinib' of Supplementary Table 1),run:Lestaurtinib_02364_R2,Plate:MR002",196 nM

# Reference: article PMC11062922 (Nature Chemical Biology, 2023)
